Results published in PubChem BioAssay (NCI).
Several values for one entry are separate records, joined by “and”; a condition that tells them apart may be missing. Identical values can stand only once. About 79,000 compounds went through this panel and 15% of them were active in at least one assay; those are over-represented in the sample as a whole. Some structures have more than one record in an assay (separate samples or runs), and their calls can disagree. Activity calls are given as the source filed them. Cut-off read from the data, not from the text of the source: active = growth inhibition above about 70%; inactive = the rest.

Legend:
[1] = NCI Yeast Anticancer Drug Screen. Data for the rad50 strain (AID 155);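 note: 0% = growth of vehicle-only cultures of the same strain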; details: S. cerevisiae rad50 strain growth inhibition, stronger effect = higher value
In short: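 Cells are treated with compound, grown, and their growth is then scored against vehicle-only cultures of the same repair-deficient yeast strain.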

[2] = NCI Yeast Anticancer Drug Screen. Data for the mec2-1 strain (AID 157); details: S. cerevisiae mec2-1 strain, stronger effect = higher value
In short: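 Mutant yeast (mec2-1) grown with compound; growth inhibition relative to vehicle control reported.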

[3] = NCI Yeast Anticancer Drug Screen. Data for the sgs1 mgt1 strain (AID 161);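 note: 0% = growth of cultures given vehicle only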; details: S. cerevisiae sgs1 mgt1 strain, stronger effect = higher value
In short: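 Growth of a repair-deficient yeast mutant was monitored after compound treatment and expressed as inhibition relative to vehicle-treated cultures.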

[4] = NCI Yeast Anticancer Drug Screen. Data for the cln2 rad14 strain (AID 165);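 note: 0% = growth equal to vehicle treated cultures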; details: S. cerevisiae cln2 rad14 strain, stronger effect = higher value
In short: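 Readout is yeast growth inhibition versus vehicle-treated controls, using a strain with cln2 and rad14 alterations exposed to compound.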

[5] = NCI Yeast Anticancer Drug Screen. Data for the bub3 strain (AID 167); details: S. cerevisiae bub3 mutant strain, stronger effect = higher value
In short: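 Part of a panel of yeast mutants defective in DNA damage repair or cell cycle regulation. Each strain is grown with compound, and inhibition is calculated relative to solvent-treated cultures.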

[6] = NCI Yeast Anticancer Drug Screen. Data for the mlh1 rad18 strain (AID 175); details: S. cerevisiae mlh1 rad18 strain growth inhibition, stronger effect = higher value
In short: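 Genetically defined yeast (DNA repair-deficient) exposed to compounds; growth inhibition determined relative to vehicle.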

[7] = at 5.0 µM (retest, dose inferred, filed as 0.5)
[8] = at 50.0 µM (retest, dose inferred, filed as 5.0)

Measured: growth inhibition

CCOC(=O)c1c(CN2CCNCC2)nc2ccc(Cl)cc2c1-c1ccccc1
inactive: [1]; [7] 30% | [1]; [8] 30% | [1]; at 50.0 µM 29.4% | [2]; [7] 35% | [2]; [8] 35% | [2]; at 50.0 µM 14.2% | [3]; [7] 26% | [3]; [8] 26% | [3]; at 50.0 µM 68% | [4]; [7] 23% | [4]; [8] 23% | [4]; at 50.0 µM 41.1% | [5]; [7] 29% | [5]; [8] 29% | [5]; at 50.0 µM 27.6% | [6]; [7] 32% | [6]; [8] 32% | [6]; at 50.0 µM 39.5%

Cc1ccc(S(=O)(=O)Nc2cc(S(=O)(=O)O)c(N)c3c2C(=O)c2ccccc2C3=O)cc1
inactive: [1]; [7] 51% | [1]; at 50.0 µM 60.2% | [2]; [7] 47% | [2]; at 50.0 µM 30.4% | [3]; [7] 25% | [3]; [8] 65% | [3]; at 50.0 µM 62.8% | [4]; [7] 43% | [4]; at 50.0 µM 66.2% | [5]; [7] 45% | [5]; at 50.0 µM 60.1% | [6]; [7] 53% | [6]; at 50.0 µM 60.5%
active: [1]; [8] 99% | [2]; [8] 99% | [4]; [8] 89% | [5]; [8] 78% | [6]; [8] 99%

CC(C)C1=CC23CCC4C(C)(C(=O)O)CCCC4(C)C2CC1C1C(=O)OC(=O)C13 (configuration not stated)
active: [1]; [7] 93% | [1]; [8] 99% | [1]; at 50.0 µM 99.3% and 99.5% | [2]; [7] 96% | [2]; [8] 100% | [2]; at 50.0 µM 99.5% and 99.7% | [3]; [7] 87% | [3]; [8] 100% | [4]; [7] 85% | [4]; [8] 99% | [4]; at 50.0 µM 99% and 98.5% | [5]; [7] 90% | [5]; [8] 99% | [5]; at 50.0 µM 99% and 99.5% | [6]; [7] 90% | [6]; [8] 99% | [6]; at 50.0 µM 99.4% and 99.5%
99.6% (active) and 49.5% (inactive): [3]; at 50.0 µM

S=c1nc[nH]c2[nH]ccc12
inactive: [1]; [7] -3% | [1]; [8] -4% | [1]; at 50.0 µM 10.1% | [2]; [7] 2% | [2]; [8] -3% | [2]; at 50.0 µM 0.6% | [3]; [7] 0% | [3]; [8] -2% | [3]; at 50.0 µM -2.35% | [4]; [7] -2% | [4]; [8] -7% | [4]; at 50.0 µM 48% | [5]; [7] -1% | [5]; [8] -6% | [5]; at 50.0 µM -5.4% | [6]; [7] -1% | [6]; [8] 0% | [6]; at 50.0 µM 2.8%
